In the library only some 1.8% were active in any assay of this set; here they are far more common.
TLR9-MyD88 block – inhibitors of TLR9-MyD88 association in cells, primary screen, cell-based, CHO, BLA complementation, fluorescence | Toll-like receptor 9 (Homo sapiens) + Myeloid differentiation primary response protein … | CCF4 FRET ratio | inhibition, % at 4.98 µM | actives 0.21% (n = 340,000) | AID 504734, 2011;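 active = inhibition above the mean over all tested compounds plus 3 SD, cut at about 21% in these data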;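 note: 0% = DMSO only wells and 100% = clavulanate BLA inhibitor control wells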
NOD2-RIPK2 inh – NOD2-RIPK2 binding disruptors in cells, primary screen, fluorescence, CHO cells, BLA complementation; Receptor-interacting serine/threonine-protein kinase 2 (Homo sapiens), O43353; CCF4 ratio; inhibition, % at 4.98 µM; actives 0.38% (n = 360,000); AID 624267, 2012; in the data active = inhibition above about 21%;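 note: 0% = vehicle only and 100% = reference blocker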
Rtt109 Vps75 – inhibitors of C. albicans Rtt109/Vps75 HAT, primary screen, biochemical, ThioGlo CoA-SH fluorescence, plate reader. Histone acetyltransferase RTT109 (Candida albicans (strain SC5314 / ATCC MYA-2876)), …. purified Rtt109/Vps75, 4 h. inhibition, % at 34.9 µM. actives 0.16% (n = 330,000);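 active = inhibition of at least 50% in every replicate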
LANA-H2A inh – blockers of LANA interaction with H2A/H2B – biochemical, FP readout, HTS, primary screen. cell-free LANA-H2A/H2B peptide, fluorescence polarization. inhibition, % (no concentration beside the values). actives 0.6% (n = 320,000). AID 2629, 2010; in the data active = inhibition mostly above about 10%, no sharp cut-off; inactive = mostly below about 6.7%
TLR4 MyD88 comp – inhibitors of TLR4-MyD88 association in cells, primary screen, cell-based, HeLa CL3-4, BLA complementation, FRET ratio; actives 0.18% (n = 200,000); AID 861, 2007; HeLa CL3-4 TLR4/MyD88 BLA complementation; Toll-like receptor 4 (Homo sapiens) + Myeloid differentiation primary response protein …; inhibition, % at 8.4 µM; in the data active = inhibition above about 25%;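 note: 0% = vehicle and 100% = reference inhibitor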
m5-HT2A agonist – mouse Htr2a agonists via beta-arrestin recruitment, primary screen, cell-based, luminescence | CHO-K1 mHTR2A beta-arrestin complementation; percent of 30 µM serotonin response | activation, % at 7.6 µM | actives 0.66% (n = 360,000) | AID 624169, 2012;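 active = activation above a run cutoff, the mean activation of all tested compounds plus 3 SD, cut at about 14% in these data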;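 note: 0% = plate median of compound wells and 100% = 30 µM serotonin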
* hit, by the source's call; x = no result shown; + = active, no number; ! = not active in a repeat.

SMILES	TLR9-MyD88 block	NOD2-RIPK2 inh	Rtt109 Vps75	LANA-H2A inh	TLR4 MyD88 comp	m5-HT2A agonist
Cc1cccnc1NC(=O)CNC(=O)c1cccs1	-5	-6	-9	4	x	-4
CCOC(=O)[C@@H](NC(=O)/C=C/[C@H]1O[C@@H](n2ccc(=O)[nH]c2=O)[C@H](O)[C@@H]1O)C(C)C	x	1	x	x	x	-2
COc1ccc(NC(=O)C(Cc2ccccc2)n2cccc2)cc1 (stereo unspecified)	-6	9	3	-6	x	-1
COc1ccc(NC(=O)CSc2cn[nH]n2)c(OC)c1	5	-7	4	34*	x	-1
CC(C)OCCCNC(=O)CN1C(=O)CSc2ccc(S(=O)(=O)N3CCCCC3)cc21	5	11	3	22*	x	-4
Nc1nc(CN2CCN(Cc3ccccc3)CC2)nc(N2CCCc3ccccc32)n1	-8	-9	-7	0	21	-6
O=C(NCC1(N2CCCCC2)CCCCC1)c1cccc(S(=O)(=O)Nc2ccc(F)cc2)c1	-5	-8	-5	23*	x	-12
Cc1nc(N2CCc3ccccc3C2)[nH]c(=O)c1Cc1ccccc1	-5	-17	2	11*	6	-2
CC[n+]1c(C)sc2cc(C)ccc21	4	-4	85*	9.2*	8	-3
CN(C)C(=O)COC(=O)c1ccccc1OCC(=O)Nc1ccc(SC(F)F)cc1	-7	6	-1	0	7	-4
Cc1ccccc1NC(=O)Cc1nc(COC(=O)COc2ccc(C(C)(C)C)cc2)cs1	-2	-9	1	17*	x	-5
Cc1cc(NC(=O)CN2CCCC2c2nc3ccccc3s2)no1 (stereo unspecified)	-6	4	0	15*	-6	4
COc1cc(C2C=C(c3cccs3)Nc3ncnn32)cc(OC)c1OC (stereo unspecified)	65*	80*	5	x	17	3
C=CCN=C1S/C(=C\c2ccc(N(C)C)cc2)C(=O)N1CC=C	-5	-5	3	16*	x	1
O=C(Nc1ccccc1Cl)C1CCCN(S(=O)(=O)c2ccc(F)cc2)C1 (stereo unspecified)	-3	-2	0	8.8*	12	2
NC(=O)C1CCN(C(c2ccccc2Cl)c2nnnn2Cc2ccc3c(c2)OCO3)CC1 (stereo unspecified)	5	-2	4	26*	-6	2
O=C(O)Cc1ccc(O)c(F)c1	5	-5	-5	47*!	12	-1
O=C(COc1ccc2ccccc2c1)Nc1ccc(Br)cc1C(=O)O	3	-1	10	1	x	2
COc1ccc(OC)c(NC(=O)C2(C)CCN2C(=O)C2(c3ccccc3)CCCC2)c1 (stereo unspecified)	x	4	x	x	x	6
Cc1ccc(NC(=O)C(c2ccccc2)N(C)C)cc1Cl (stereo unspecified)	1	4	7	12*	-9	2
COc1cccc(C(O)c2nc(/C=C/c3ccc(C(F)(F)F)cc3)cs2)c1 (stereo unspecified)	x	-10	x	x	x	4
Cc1ccc(S(=O)(=O)CCC(=O)OCC(=O)NC(C)c2ccccc2)cc1 (stereo unspecified)	13	4	-11	183*	x	-5
C/C(=N\NC(=O)c1ccncc1)c1cc2ccccc2oc1=O	-3	2	-5	-2	-6	-2
CC(=O)C1=C(O)C(=O)N(c2ccc(C(=O)O)cc2)C1c1ccc([N+](=O)[O-])cc1 (stereo unspecified)	0	0	1	13*	x	1
O=C(N[C@H]1/C=C\[C@@H](O)CCCC1)OCc1ccccc1	-7	-1	-9	x	x	4
SMILES	TLR9-MyD88 block	NOD2-RIPK2 inh	Rtt109 Vps75	LANA-H2A inh	TLR4 MyD88 comp	m5-HT2A agonist
COc1cccc(Cl)c1NC(=O)N1CCN(c2ccnc3cc(Cl)ccc23)CC1	0	2	1	40*	x	-4
COc1ccc(CN2C(=O)CSCC2(C)C(=O)NCc2ccccc2)cc1OC (stereo unspecified)	x	-12	x	x	x	1
CC(=O)Nc1cccc(-c2cc(C)c3cc4c(cc3n2)OCO4)c1	-5	8	9	x	x	-2
COc1ccc(-n2c(C)ccc2-c2ccccc2)cn1	-3	4	7	79*	x	3
COc1ccc(N/C=C/C(=O)c2cc(OC)c(OC)c(OC)c2)cc1	11	-3	1	12*	x	-1
Cc1cccnc1Nc1nc(-c2ccccn2)cs1	9	12	2	-7	-1	-15
COc1ccc(Cc2c(C3CCCCC3)nc3ccc(Br)cn23)c(C)c1	x	4	x	x	x	1
Cc1ccc(N2CC(C(=O)N3CCN(Cc4ccc5c(c4)OCO5)CC3)CC2=O)cc1 (stereo unspecified)	-2	-6	-5	52*	x	-9
Cc1nc2nc(-c3ccc(F)cc3)cn2nc1C	-9	0	2	-8	x	-1
O=C(CN1C(=O)CSc2ccc(S(=O)(=O)N3CCCCC3)cc21)NCc1ccccc1	-6	6	2	56*	x	5
Cc1cc2c3c(c1)C1(C(=O)N3C(C)(C)CC2C)C(C#N)=C(N)OC2=C1C(=O)CC(C)(C)C2 (stereo unspecified)	10	-2	-14	-1	-2	4
CCCCCCCc1c(O)nc(SCC(=O)O)[nH]c1=O	2	-4	0	48*	x	7
O=C(CCCCCNC(=O)N1CCn2c1nc1ccccc12)NCCc1ccccc1	-14	-10	6	0	x	-9
O=P(c1ccccc1)(c1ccccc1)c1ccccc1C(Br)Br	-16	5	x	x	x	-1
COc1ccc(-c2nc3ccccc3c(=O)n2CCCN2CCOCC2)cc1	-12	-1	-5	16*	-5	1
O=C1C2CCCN2C(=O)N1CCN1CCN(c2ccccc2)CC1 (stereo unspecified)	-7	1	1	x	0	0
